Source: PubChem BioAssay AID1259422 (The Scripps Research Institute Molecular Screening Center, 2018)
Screen size: about 640,000 compounds; about 9,300 (1.5%) were called active. This excerpt belongs to a sample that is enriched for actives. Unmarked numbers belong to inactive results. No stated cut-off is given here; in the data, active means inhibition above about 32%; inactive means the rest.

Test: TEAD-YAP interaction inhibition, primary screen, TEAD-YAP interaction inhibitor project, luminescence, HEK-TIYL cells (AID 1259422);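 further: 0% = median of test compound wells and 100% = reference inhibitor wells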
Settings: TEAD-Gal4/YAP UAS-luciferase luminescence, at 9.12 µM, stronger effect = higher value

Structure (SMILES) | inhibition
COc1ccc(-c2nc(Nc3cc(OC)c(OC)c(OC)c3)c3[nH]cnc3n2)cc1 | 54% (active)
O=C1c2ccccc2C(=O)N1CCC(=O)N1c2ccccc2Sc2ccccc21 | -5.51%
NC(=O)c1c(NC(=O)Cc2ccccc2)sc2c1CCCCC2 | -7.09%
COc1ccc(CCNc2nc(-c3c(C)noc3C)nc3c2ncn3-c2ccsc2)cc1 | -2.43%
COc1ccc(Cl)cc1Nc1ncnc2c1c(-c1ccccc1)cn2-c1ccc(C)cc1 | -0.75%
CCOC(=O)c1cc(S(=O)(=O)NCc2ccc(Cl)cc2)cn1C | 2.16%
CCCCC(CC)CNS(=O)(=O)c1ccc2c(c1)n(C)c(=O)c(=O)n2C (stereo not drawn) | -13.6%
Cc1[nH]ncc1-c1ccc2nc(NC(=O)C3COc4ccccc4C3)sc2c1 (stereo not drawn) | 60.2% (active)
O=C(NCCOc1ccccc1)c1ccc2nc(NCCN3CCOCC3)sc2c1 | -44.4%
COC1CCN(c2nc(CN3CCCC3c3nccs3)nc3ccc(Cl)cc23)CC1 (stereo not drawn) | 42.9% (active)
CCOC(=O)C1CCN(S(=O)(=O)c2cc(Br)ccc2OCC)CC1 | 0.17%
COc1ccc(-c2cn3ccc(C)cc3n2)cc1 | 90.6% (active)
COc1ccc(-c2nnc(SCC(=O)N(C)C)n2C)cc1 | 2.69%
CN(C)CCNc1nc2c(c(=O)n(C)c(=O)n2C)n1Cc1ccc(F)cc1 | 10.5%
CC(C)n1cnc2c(NCCCN3CCCC3=O)nc(-c3csc4ccccc34)nc21 | 3.47%
Nc1c(C(=O)NCc2ccccc2)nnn1Cc1cccc(Cl)c1 | 37% (active)
Cc1cc(Cl)cc(Cl)c1OCCOCCN(C)CCO | 3.38%
Cc1nc(CC(=O)N2CCC(N3CCC(C(=O)N4CCOCC4)CC3)CC2)cs1 | -4.91%
OCCNc1nc(N2CCCC2CO)nc2c1ncn2-c1ccsc1 (stereo not drawn) | 14.6%
Cc1cccc2c1[nH]c1nc(N/N=C\c3ccc(O)cc3)nnc12 | -16.6%
OC[C@@H]1CCCN1c1ccnc2c(-c3cccc4ccccc34)cnn12 | -40.1%
CCn1cc(CN[C@H]2C[C@H]3C(=O)N[C@@H](Cc4ccc(O)cc4)C(=O)N3C2)c(C)n1 | 9.24%

Structure (SMILES) | inhibition
CC(=O)NC1=NN(C(C)=O)C(C)(c2ccc(Cl)s2)S1 (stereo not drawn) | 63.5% (active)
O=c1c2ccccc2ncn1CCCCOc1ccccc1F | 5.72%
Cc1ccc(Nc2nc(-c3cccs3)cs2)cc1 | 64.2% (active)
COc1cccc(-c2nnc(SCC(=O)Nc3ccccc3)n2-n2cccc2)c1 | 47.3% (active)
O=C(Nc1ccc(-c2nc3ccccc3o2)cc1)c1ccc(Oc2ccccc2)cc1 | -4.71%
COc1ccc(S(=O)(=O)NCCN)cc1 | 4.56%
COc1ccc(C(=O)n2nnc3ccccc32)cc1 | -1.4%
COCCNC(=O)/C(C#N)=C/c1ccc(N2CCOCC2)cc1 | -20.6%
COc1cc(C2Nc3ccccc3NC3=C2C(=O)CC(c2ccccc2Cl)C3)cc(Cl)c1O (stereo not drawn) | 54.8% (active)
CC(=O)Nc1ccc(CN2CCOCC2)cc1 | -2.53%
CCOc1ccc(Cc2c(Cl)nc(SC)nc2N(CC)CC)cc1 | 2.33%
O=C1CCC(=O)N1c1ccc(-c2nc3scc(-c4cccs4)c3c(=O)o2)cc1 | -7.68%
O=C(Nc1ccc(Br)cn1)c1ccccc1Cl | -0.48%
CN1CCN(c2ncnc3c2c(-c2ccccc2)cn3-c2ccccc2)CC1 | 4.3%
O=C(c1cccc(Cl)c1)N1CCN(c2ccc([N+](=O)[O-])c(N3CCOCC3)c2)CC1 | 13.5%
COc1ccc(/C=N/NC(=O)COc2ccc(Cl)cc2Br)cc1OC | 8.94%
COc1ccc(/C=C2/C(=O)NN(c3cccc(Cl)c3)C2=O)cc1 | 5.26%
CCOc1cc(C2CC(=O)NC(SCC(=O)OCc3ccccc3)=C2C#N)ccc1O (stereo not drawn) | -6.79%
O=C(Nc1ccc2c3c(cccc13)CC2)c1cc([N+](=O)[O-])cc([N+](=O)[O-])c1 | -9.02%
O=C(CC1C(=O)N(c2ccc(F)cc2)C(=O)N1Cc1cccs1)Nc1ccc(F)cc1 (stereo not drawn) | 5.51%
Cc1cc(C)cc(OCC(=O)Nc2sc3c(c2C(N)=O)CCCC3)c1 | -1.21%
Cc1c(SC(F)(F)C(F)C(F)(F)F)c(=O)n(-c2ccccc2)n1C (stereo not drawn) | 18.8%

Structure (SMILES) | inhibition
CCOc1cc(/C=C2/C(=N)N3N=C(CC)SC3=NC2=O)cc(Cl)c1OCCOc1ccccc1 | -11.5%
c1ccc(Cc2nn3c(Cn4cnc5ccccc54)nnc3s2)cc1 | 6.31%
CNC(=O)C(=O)Nc1cc(OC)ccc1OC | 10.2%
CCOc1ccccc1C1C(C#N)=C(N)Oc2ccc3ccccc3c21 (stereo not drawn) | -6.22%
O=C(NCc1ccccn1)c1cc(=O)c2ccccc2o1 | 0.58%
NC(=O)N/N=C/c1cn(-c2ccccc2)nc1-c1cc2ccccc2oc1=O | 40.6% (active)
O=C(NC(Cc1c[nH]c2ccccc12)c1nnc2n1CCC2)c1ccccc1Cl (stereo not drawn) | 4.18%
O=C(Nc1cccc2ncccc12)c1sc2ccccc2c1Cl | -3.37%
Cc1nc2c(C(=O)NCc3ccc(F)cc3)cnn2c(C)c1Cc1cccc(Cl)c1 | 0.57%
CN(C)c1nc(N)nc(CSc2nnnn2-c2cccc3ccccc23)n1 | 35.1% (active)
COc1cc(/C=N/NC(=O)CC(=O)NCC(C)C)ccc1O | 8.56%
COc1ccccc1N1CCN(C(=O)c2ccc(Cl)c([N+](=O)[O-])c2)CC1 | 49% (active)
COc1ccc(Cl)cc1NC(=O)C(=O)Nc1ccc2nc3n(c(=O)c2c1)CCCCC3 | 0.92%
CCOc1cc(/C=C2\SC(=S)NC2=O)cc(Br)c1OC | -5.88%
O=C(N/N=C/c1ccc(O)cc1)c1ccc(N2Cc3ccccc3C2)cc1 | -17%
Cc1ccc(C)c(OCC(=O)NC(C)(C)C)c1 | 1.69%
CC(C)c1ccc(OCC(O)CN2CCN(c3ccccn3)CC2)cc1 (stereo not drawn) | -5.32%
COc1cccc(C(=O)Nc2nc(-c3ccc(C)c(C)c3)cs2)c1OC | -6.84%
Cc1cccc(NC(=O)CSc2nc3ccc([N+](=O)[O-])cc3[nH]2)c1 | 8.94%
CC(=O)Nc1ccc(NC(=O)c2sc3nc4c(cc3c2N)CCCCCC4)cc1 | -8.57%
O=C(O)C(CCC(=O)N1CCOCC1)N1C(=O)c2ccccc2C1=O (stereo not drawn) | -9.92%
Cc1nc(C)n(-c2ccc(Nc3cc(-n4ccnn4)ccn3)cc2)n1 | 1.02%

Structure (SMILES) | inhibition
O=C(O)c1cc(N2C(=O)/C(=C/c3ccc(O)cc3)SC2=S)ccc1O | 1.88%
COc1cc(Nc2nc(NCc3cccnc3)c3ncn(-c4ccsc4)c3n2)cc(OC)c1OC | 30.7%
N#Cc1ccccc1OCCCCn1cnc2ccccc21 | 35% (active)
O=C(NCc1ccon1)c1cccc(OC2CCN(C(=O)C3CC3)CC2)c1 | -8.88%
C=CCNC(=O)C1CCCN(S(=O)(=O)c2ccc(F)cc2)C1 (stereo not drawn) | 1.52%
Ic1ccc2ncnc(NCCc3ccccc3)c2c1 | 32.8% (active)
c1ccc(OCCn2ncc3c(N4CCCC4)ncnc32)cc1 | 81% (active)
O=C(O)C1CN(C(c2ccccc2)c2ccccc2)C1 | 3.68%
NC(=O)C(=O)N/N=C/c1cn(-c2ccccc2)nc1-c1cccs1 | -10.6%
CCN1/C(=C/c2ccc3ccc(C)cc3[n+]2CC)Sc2ccccc21 | 87.4% (active)
CN(C(=O)n1nnc2ccccc21)c1ccccc1 | 44.2% (active)
CN(C)C(=O)c1cc(CNCCCc2ccccc2)cc(NC(=O)c2ccccn2)c1 | -3.43%
OC1CCN(c2ccc(Nc3nccc(-c4cc(N5CCOCC5)cc(C(F)(F)F)c4)n3)cc2)CC1 | 31.8%
Cc1ccc(NC(=O)c2cc(S(=O)(=O)N3CCN(c4cccc(Cl)c4)CC3)ccc2F)cc1F | -4.95%
Nc1nnc(SCC(=O)NC2CCCc3ccccc32)s1 (stereo not drawn) | 0.12%
CC(C)c1ccc(S(=O)(=O)N2CCN(C(=O)/C=C/c3ccccc3)CC2)cc1 | 5.06%
Cc1cc(N2CCCC2)nc2ccc(NC(=S)NCC3CCCO3)cc12 (stereo not drawn) | -6.91%
CN1CCN(NC(=O)c2cc3c(s2)CCCCC3)CC1 | 12.5%
O=C(Nc1cccc2c1C(=O)c1ccccc1C2=O)c1ccc(F)cc1 | -2.6%
O=C(NCc1ccncc1)C(=O)NCC1OCCCN1S(=O)(=O)c1cccs1 (stereo not drawn) | 0.25%
CC1CCCN(C(=O)CN2C(=O)c3ccccc3S2(=O)=O)C1 (stereo not drawn) | 32.8% (active)
CCOC(=O)N1CCN(C(=O)c2ccc3c(=O)n(Cc4ccccc4Cl)c(=S)[nH]c3c2)CC1 | -2.49%
